# Screens (PubChem BioAssay)
# IL-1B inflam inh = inflammasome signaling inhibition, IL-1 beta readout. THP-1 LPS/ATP IL-1B secretion, AlphaLISA, 16 h; hits give low values. activity change, % at 57.5 µM. hit rate 4.7% among 360,000; in the data active = activity change below about -50%; inconclusive = mostly about -30% to -49%
#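 Secreted IL-1B measured by AlphaLISA bead assay after 16 h compound exposure of THP-1 cells; compounds (final up to 57.5 uM) added 1 h before LPS (250 ng/mL) and ATP (1.25 mM) stimulation; lower signal means less secretion.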
# HT1080NT lethal = kills 2HG-producing HT-1080-NT fibrosarcoma cells; HT-1080-NT fibrosarcoma viability, CellTiter-Glo ATP luminescence, 48 h; Potency, µM (series often up to 46.1 µM), actives largely listed as cytotoxic; hit rate 1.6% among 360,000;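 also: NT is the 2HG producing partner of a matched IDH1 knockdown line; nearly all actives have a fitted effect of over 55% in size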
#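 HT-1080-NT; 750 cells/well; 5% FBS RPMI; 48 h compound, 37 degrees C; CellTiter-Glo luminescence; curve fitting and curve-class assignment.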
# ELG1 repair inh = inhibitors of ELG1-dependent DNA repair in HEK293T cells. HEK293T ELG1-luciferase reporter, luminescence, 16 h; DNA damage induced by 5-fluorouridine. Potency, µM (doses to about 46.1 µM), most hits filed as inhibitors. hit rate 2.3% among 330,000. AID 504467; also: nearly all actives have a fitted effect of over 55% in size
#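 5-Fluorouridine DNA damage + compound/DMSO, 2,000 cells/well, 16 h, 37 °C/5% CO2. ONE-Glo, 30 min RT, luminescence. Readout = decrease in reporter signal.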
# DT40 TDP1 no CPT = qHTS for Inhibitors of human tyrosyl-DNA phosphodiesterase 1 (TDP1): qHTS in cells in absence of CPT; DT40 Tdp1-/- hTDP1 cells, no CPT, ATP luminescence, 48 h; Potency, µM (series often up to 46.2 µM), most hits filed as inhibitors; hit rate 15% among 420,000; also: nearly all actives have a fitted effect of over 55% in size
#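 Chicken DT40 Tdp1-/- cells stably complemented with human TDP1 were seeded at 400 cells/well with DMSO in place of 20 nM camptothecin. After compound pinning, cells grew at least 48 hr at 37 °C; viability read by CellTiter-Glo luminescence.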
# TDP1 cell CPT = DT40-hTDP1 cell growth loss with CPT. chicken DT40 Tdp1-/-;hTDP1 cells + 20 nM CPT, ATP luminescence, 48 h. Potency, µM (series often up to 46.2 µM), actives largely listed as inhibitors. hit rate 12% among 420,000; also: nearly all actives have a fitted effect of over 55% in size
#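 Chicken DT40 Tdp1-/- cells complemented with human TDP1, 400 cells/well, exposed to compounds plus 20 nM camptothecin for at least 48 h at 37 C; viability read as ATP content by CellTiter-Glo luminescence.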
# HT1080 IDH1KD tx = toxicity to HT-1080 IDH1 knockdown cells (counter line); HT-1080 IDH1 knockdown viability, ATP luminescence, 48 h; Potency, µM (titrated, usually from 46.1 µM), hits mostly cytotoxic; hit rate 2% among 360,000
#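 % activity derives from luminescence (CellTiter-Glo), normalised to DMSO and no-cell wells. HT-1080-IDH1KD cells, 750/well, had 48 h compound exposure at 37 °C.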
# A number is an active result; i = inactive; ? = inconclusive; nt = not tested or not shown. Rows were chosen to be rich in hits. Some 19% of all compounds tested hit in one or more screens of this group. Unless noted, calls follow the shape of the dose curve; as a rule, active = well fitted curve in the direction sought with a large enough effect; inconclusive = small, poorly fitted or top-dose-only effect, or another doubt; inactive = no such curve, though single readings can be large; an effect the other way counts as inactive or inconclusive.
SMILES,IL-1B inflam inh,HT1080NT lethal,ELG1 repair inh,DT40 TDP1 no CPT,TDP1 cell CPT,HT1080 IDH1KD tx
Cc1cccc(N(CC(=O)NCCC2=CCCCC2)S(C)(=O)=O)c1C,i,i,i,?,16µM,i
COCOCCn1cc(CN2CCS(=O)(=O)N(Cc3ccc(-c4ccncc4)cc3)C(C(C)C)C2=O)nn1 (configuration not stated),i,i,nt,i,i,i
Cc1cccc2c1-c1sc(C(=O)N3CCCCC3)cc1CO2,i,i,?,?,?,i
Cn1cc([N+](=O)[O-])c(C(=O)Nc2ccc3nc(-c4ccccc4)[nH]c3c2)n1,i,?,?,18µM,?,?
COc1cc(OC)nc(Nc2nc(CN)cs2)n1,i,?,nt,?,i,i
Cc1cccc(-n2c(=O)c3c(c4cc(C)ccc4n3C)n(CC(=O)N3CCCC3)c2=O)c1,nt,nt,nt,i,i,nt
CCCC(=O)NC(c1cccc([N+](=O)[O-])c1)c1ccc2cccnc2c1O (configuration not stated),i,?,nt,2.9µM,12µM,?
COc1cccc(-c2nn3c(-c4ccccn4)nnc3s2)c1,nt,i,?,?,?,i
COc1ccc(C(=O)N(Cc2ccc(C(C)C)cc2)C2CCS(=O)(=O)C2)cc1 (configuration not stated),nt,nt,nt,15µM,?,nt
CCOc1cc(Br)c(C=O)cc1OCC,i,26µM,i,6.5µM,5.2µM,33µM
Cc1ccc(NC(=O)NCCOCCn2c(=O)oc3ccccc32)cc1C,nt,nt,nt,4.1µM,5.8µM,nt
CC12C=CC(=O)C=C1CCC1C2C(=O)CC2(C)C1CCC2(O)C(=O)CO (configuration not stated),?,?,nt,i,i,i
O=C1C2C3C=CC(C3)C2C(=O)N1/N=C/c1ccc(-c2ccccc2[N+](=O)[O-])o1 (configuration not stated),i,i,?,i,?,i
Cc1ccc2nc(Nc3ccccc3)c(C=O)c(=O)n2c1,i,i,i,i,i,i
COc1ccc(/C=N/Nc2ncnc3sc4c(c23)CCCC4)cc1OC,i,?,i,16µM,?,?
COc1ccc(NC(=S)NCCc2c[nH]c3ccccc23)cc1,i,i,i,?,?,i
CC1(C)CC(=O)C2=C(C1)Nc1cc3c(cc1C2c1ccc2c(c1)OCO2)OCO3 (configuration not stated),?,i,i,?,?,i
O=C(O)c1cccc(N/N=C(\N=Nc2ccccc2)c2ccccc2)c1,i,?,?,i,?,?
Cc1ccc(NC(=O)N(Cc2c[nH]c3ccccc23)C2CCCCCC2)cc1C,nt,nt,nt,8.2µM,7.31µM,nt
Cc1nc(SCC(=O)c2cc3ccccc3oc2=O)c(C#N)c(-c2ccccc2)c1C(=O)Nc1ccccc1,i,i,?,18µM,?,i
COc1ccccc1-c1cc(C(=O)NCc2ccccc2)c2c(-c3ccc(C)cc3)[nH]nc2n1,nt,nt,nt,?,23µM,nt
CCc1cc2c(N3CCN(C(=O)c4ccco4)CC3)ncnc2s1,i,i,i,?,?,i
COc1ccccc1/C=C/c1nc2ccccc2n1C(C)C,nt,nt,nt,21µM,18µM,nt
COc1ccc(CN(C)C(=O)c2[nH]c(C)c(C(C)=O)c2C)cc1F,i,i,i,14.6µM,?,i
Cc1cccc(N2CCN(C(=O)COc3cccc4c3OC(C)(C)C4)CC2)c1C,i,i,26µM,?,?,i
SMILES,IL-1B inflam inh,HT1080NT lethal,ELG1 repair inh,DT40 TDP1 no CPT,TDP1 cell CPT,HT1080 IDH1KD tx
O=C(Cn1nc2ccccc2n1)N/N=C/c1ccc(F)cc1,i,?,i,i,i,i
CCc1cccc(NC(=O)CCc2c(C)nn(-c3ccc(N4CCCCC4)nn3)c2C)c1,i,i,i,?,i,i
COc1cc(C=O)ccc1OCCSc1ccc(Cl)cc1,i,i,?,i,i,i
CN(CCCN(Cc1ccc(Cl)cc1)c1ccc(Br)cn1)C(=S)NCCCc1cnc[nH]1,nt,nt,nt,?,13µM,nt
COc1ccc(N2CCCC2)c(NC(=O)c2ccc([N+](=O)[O-])o2)c1,-71,i,i,18µM,7.3µM,i
COC(=O)[C@]12CCCCC=C1N(Cc1ccc(Cl)cc1Cl)C(=O)[C@H](CC(=O)N1CCN(C(=O)C3CC3)CC1)C2,i,?,nt,?,?,i
CCC(C)[C@H](NC(=O)C1CC(=O)N(c2ccc3c(c2)OCCO3)C1)C(=O)N1CCCCC1 (some centres not stated),i,i,i,i,i,i
CN(C(=O)CSC1=Nc2ccccc2C2=NC(c3ccccc3)C(=O)N12)C1CCCCC1 (configuration not stated),i,i,i,?,21µM,i
N#CCC(=O)Nc1ccc(C(=O)OCC(=O)c2ccc3c(c2)NC(=O)CO3)cc1,i,i,i,i,i,i
COc1ccc(-c2noc(CN(C(=O)COc3cc(C)c(Br)c(C)c3)C(C)C)n2)cc1,nt,nt,nt,23µM,18µM,nt
COc1ccc(NC(=O)CC2C(=O)N(c3ccc(F)cc3)C(=O)N2Cc2cccnc2)cc1 (configuration not stated),nt,nt,nt,i,?,nt
Cc1ccc(O)c(-c2cc(C(=O)Nc3cccnc3)[nH]n2)c1,?,i,?,i,i,i
COc1ccc(/C=N/n2nnnc2N)c(OC)c1,i,i,i,i,i,i
COc1ccc(CCNC(=O)c2[nH]c(C)c(C(C)=O)c2C)cc1OC,i,i,i,i,i,i
CSc1nnc(-c2ccccc2)n1C,i,i,i,i,i,i
Cc1cc(NC(=O)CSc2cc(Cl)ccc2Cl)n(-c2ccccc2)n1,i,i,25.9µM,i,i,i
COc1ccc(S(=O)(=O)N2CCCCC2)cc1NC(=O)C1CC(=O)N(Cc2ccccc2)C1 (configuration not stated),i,i,i,i,i,i
CCOC(=O)c1ccc(NC(=O)CC2C(=O)N(c3cccc(OC)c3)C(=O)N2CCOC)cc1 (configuration not stated),i,i,i,i,i,i
